Results reported in PubChem BioAssay (Tox21).
Inconclusive results are not listed. More than one record can exist for a structure, and the calls need not agree. The source made the active and inactive calls. Unless noted, the call rests on the fitted dose curve.

Key:
[1] = Nuclear factor erythroid 2-related factor 2/antioxidant responsive element (Nrf2/ARE) small molecule agonists: qHTS cell viability counter screen in human keratinocytes (AID 1919968; active means well fitted curve in the direction sought with a large enough effect in the repeat runs; an effect the other way counts as inactive or inconclusive; further: nearly all actives have a fitted effect of over 55% in size)
Outline: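 Cytotoxicity was multiplexed with the Nrf2/ARE luciferase assay in the same wells. Stably transfected HaCaT keratinocytes were treated with test compounds for 23 h at 37 C. Cell viability was then measured by CellTiter-Fluor fluorescence.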

[2] = Nuclear factor erythroid 2-related factor 2/antioxidant responsive element (Nrf2/ARE) small molecule agonists: luciferase reporter gene qHTS assay in human keratinocytes (AID 1919969); further: nearly all actives have a fitted effect of over 35% in size; further: potency means the concentration at half of the fitted maximal effect
[3] = target: Gonadotropin-releasing hormone receptor (Homo sapiens) (UniProt P30968); experiment: Human gonadotropin-releasing hormone receptor (GnRHR) small molecule agonists, calcium flux assay in GnRHR-HEK293 cells (AID 1920063); further: nearly all actives have a fitted effect of over 35% in size
Outline: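 Agonist activity was measured as intracellular calcium flux in HEK293 cells engineered to stably express human GnRHR. After dye loading for 1 hour at 37 C, compounds in DMSO were added and fluorescence was followed for 3 minutes.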

[4] = target: KiSS-1 receptor (Homo sapiens) (UniProt Q969F8); experiment: Human kisspeptin (KISS1R) small molecule agonists, calcium flux assay in KISS1R-HEK293 cells (AID 1920064; active means well fitted curve in the direction sought with a large enough effect in the repeat runs; an effect the other way counts as inactive or inconclusive)
Outline: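 Agonist activity is monitored as intracellular calcium rise in engineered HEK293 cells carrying human KISS1R. Cells are dye-loaded for 1 h at 37 C before compound addition, and fluorescence is recorded for 3 min.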

[5] = G protein-coupled receptor (GPCR) small molecule agonists, calcium flux assay: HEK293 wild type cell line counter screen (AID 1920065)
Outline: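 Seed cells, incubate 18 h (37 C, 5% CO2); add calcium dye, 1 h at 37 C; pin-transfer compounds, ATP control or DMSO; read fluorescence 480/540 nm each second for 3 min.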

[6] = p53 small molecule agonists, cell-based qHTS assay with human liver microsomes (AID 1963577)
Outline: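 Cells carrying a p53-responsive bla reporter were rested 5 h (37 C, 5% CO2) before compound transfer. Human liver microsomes plus NADPH, 0.5 mg/mL final apiece, supplied metabolism during the 16 h 37 C exposure.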

[7] = p53 small molecule agonists, cell-based qHTS assay with rat liver microsomes (AID 1963578)
Outline: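 Fluorescence from a beta-lactamase reporter under a p53 response element was measured after cells had been incubated 16 h at 37 C with test compound and rat liver microsomes plus NADPH (0.5 mg/mL final each).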

[8] = p53 small molecule agonists, cell-based qHTS assay with human liver microsomes: qHTS cell viability counter screen (AID 1963579); further: nearly all actives have a fitted effect of over 45% in size; further: potency means the concentration at half of the fitted maximal effect
Outline: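 Seed p53RE-bla cells at 4,000 per well; incubate 5 h at 37 C; add compound, human liver microsomes and NADPH; incubate 16 h at 37 C; add CellTiter-Glo; after 30 min at room temperature, read luminescence.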

[9] = p53 small molecule agonists, cell-based qHTS assay with rat liver microsomes: qHTS cell viability counter screen (AID 1963580); further: nearly all actives have a fitted effect of over 45% in size; further: potency means the concentration at half of the fitted maximal effect
Outline: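 After the beta-lactamase ratio was read, CellTiter-Glo was added to the same wells and luminescence measured at 30 min; cells had been treated 16 h at 37 C with compounds, rat liver microsomes and NADPH (0.5 mg/mL final each).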

[10] = p53 small molecule agonists, cell-based qHTS assay: qHTS cell viability counter screen (AID 1963581); further: nearly all actives have a fitted effect of over 45% in size
Outline: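 Viability was counter-screened in parallel with the p53 agonist reporter by measuring intracellular ATP luminescence in the same HCT-116 p53RE-bla wells after 16 h compound treatment at 37 C.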

[11] = p53 small molecule agonists, cell-based qHTS assay (AID 1963582; active means well fitted activation curve with a large enough effect in the signal ratio in the repeat runs, not every such curve was filed as active; the % refers to the signal ratio)
Outline: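 Cells carrying a p53-responsive bla reporter are treated with test compounds for 16 h at 37 C; beta-lactamase activity is then detected with LiveBLAzer B/G FRET substrate after 2 h at room temperature.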

[12] = target: 5-hydroxytryptamine receptor 2A (Homo sapiens) (UniProt P28223); experiment: 5-hydroxytryptamine receptor 2A (HTR2A) small molecule agonists, cell-based qHTS assay (AID 1963587); further: nearly all actives have a fitted effect of over 30% in size
Outline: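 CHO cells stably expressing human HTR2A, plated 18 h, loaded with calcium dye 1 h at 37 C. Agonist mode: compounds added and intracellular calcium fluorescence recorded kinetically for 2 min at 1 sec intervals.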

[13] = target: Muscarinic acetylcholine receptor M1 (Homo sapiens) (UniProt P11229); experiment: Cholinergic receptor muscarinic 1 (CHRM1) small molecule antagonists, cell-based qHTS assay (AID 1963588); further: nearly all actives have a fitted effect of over 40% in size
Outline: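 Compounds were tested at 15 concentrations in three independent runs. Dye-loaded CHRM1-CHO cells were exposed 5 min at room temperature before stimulation by acetylcholine added at 50nM. Intracellular calcium was read kinetically on FDSS for 3 min.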

[14] = target: Muscarinic acetylcholine receptor M1 (Homo sapiens) (UniProt P11229); experiment: Cholinergic receptor muscarinic 1 (CHRM1) small molecule agonists, cell-based qHTS assay (AID 1963589); further: nearly all actives have a fitted effect of over 35% in size
Outline: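 Cells were plated and incubated 18 h at 37 C/5% CO2, loaded with calcium dye for 1 h at 37 C, then treated with compounds in DMSO. Fluorescence was recorded kinetically at 1 sec intervals.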

[15] = cAMP Responsive Elements (CRE) small molecule agonists, cell-based qHTS assay (AID 1963590)
Outline: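 Cells carrying a CRE-driven beta-lactamase reporter (HEK 293T) are seeded, incubated overnight (18 h), and treated with test compounds for 3 h at 37 C; reporter activity is then detected with a FRET substrate after 2 h at room temperature.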

[16] = cAMP Responsive Elements (CRE) small molecule antagonists, cell-based qHTS assay (AID 1963591; active means well fitted inhibition curve with a large enough effect in the signal ratio in the repeat runs, not every such curve was filed as active; the % refers to the signal ratio)
Outline: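 Cells (CRE-bla HEK 293T, DMEM with 10% dialyzed FBS and 25 mM HEPES) are seeded and incubated 18 h. Compounds are added with NKH477 agonist at 0.25 uM final for 3 h, then FRET substrate for 2 h.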

[17] = target: Beta-2 adrenergic receptor (Homo sapiens) (UniProt P07550); experiment: Adrenergic beta2 receptor (ADRB2) small molecule antagonists, cell-based qHTS assay (AID 1963592); further: series mostly up to about 92 µM; nearly all actives have a fitted effect of over 50% in size
Outline: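 Assay format: CHO-ADRB2 cells, 18-20hr seeding at 37C/5% CO2, then compound plus 1nM isoproterenol agonist mix for 0.5hr RT. Homogeneous time-resolved fluorescence cAMP detection after 1hr, expressed as 665/615 nm ratio.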

[18] = target: Beta-2 adrenergic receptor (Homo sapiens) (UniProt P07550); experiment: Adrenergic beta2 receptor (ADRB2) small molecule agonists, cell-based qHTS assay (AID 1963593);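 further: CHO cells stably overexpressing human ADRB2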
Outline: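 CHO cells stably over-expressing ADRB2 were plated overnight at 37C, then dosed with compounds plus a stimulation mix containing 100uM IBMX and 25uM Ro-20-1724 for 0.5hr at room temperature. cAMP was measured by HTRF competition, 1hr.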

[19] = target: D(2) dopamine receptor (Homo sapiens) (UniProt P14416); experiment: Dopamine D2 receptor (DRD2) small molecule agonists, cell-based qHTS assay (AID 1963594); further: nearly all actives have a fitted effect of over 35% in size
Outline: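 HEK293 cells stably expressing human DRD2, pre-treated with PDE inhibitor Ro20-1724 (0.1 mM final) and compound 10 min at room temperature, then stimulated with NKH477 (200nM […]) for 30 min. cAMP read by HTRF (665/620 nm).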

[20] = target: D(2) dopamine receptor (Homo sapiens) (UniProt P14416); experiment: Dopamine D2 receptor (DRD2) small molecule antagonists, cell-based qHTS assay (AID 1963595; active means well fitted inhibition curve with a large enough effect in the signal ratio in the repeat runs, with a control signal flat; the % refers to the signal ratio)
Outline: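 HEK293 cells stably expressing DRD2, preincubated with 0.1 mM Ro20-1724 and compounds 10 min, were stimulated with 200 nM NKH477 plus 12 nM quinpirole for 30 min at room temperature; cAMP measured by HTRF (665/620 nm).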

Measured: Potency

Chain of KiSS-1 receptor (Homo sapiens) (Q969F8 whole entry, looked up): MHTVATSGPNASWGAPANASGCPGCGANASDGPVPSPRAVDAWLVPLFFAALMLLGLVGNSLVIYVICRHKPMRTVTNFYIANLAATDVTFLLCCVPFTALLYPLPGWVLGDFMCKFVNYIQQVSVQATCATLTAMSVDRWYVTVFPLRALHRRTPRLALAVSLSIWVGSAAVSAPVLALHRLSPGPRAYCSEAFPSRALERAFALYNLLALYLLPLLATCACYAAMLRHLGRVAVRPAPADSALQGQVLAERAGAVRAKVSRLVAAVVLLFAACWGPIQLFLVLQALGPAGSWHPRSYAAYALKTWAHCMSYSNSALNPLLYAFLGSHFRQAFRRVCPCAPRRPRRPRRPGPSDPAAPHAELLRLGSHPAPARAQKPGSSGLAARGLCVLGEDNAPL
Chain of Beta-2 adrenergic receptor (Homo sapiens) (P07550 whole entry, looked up): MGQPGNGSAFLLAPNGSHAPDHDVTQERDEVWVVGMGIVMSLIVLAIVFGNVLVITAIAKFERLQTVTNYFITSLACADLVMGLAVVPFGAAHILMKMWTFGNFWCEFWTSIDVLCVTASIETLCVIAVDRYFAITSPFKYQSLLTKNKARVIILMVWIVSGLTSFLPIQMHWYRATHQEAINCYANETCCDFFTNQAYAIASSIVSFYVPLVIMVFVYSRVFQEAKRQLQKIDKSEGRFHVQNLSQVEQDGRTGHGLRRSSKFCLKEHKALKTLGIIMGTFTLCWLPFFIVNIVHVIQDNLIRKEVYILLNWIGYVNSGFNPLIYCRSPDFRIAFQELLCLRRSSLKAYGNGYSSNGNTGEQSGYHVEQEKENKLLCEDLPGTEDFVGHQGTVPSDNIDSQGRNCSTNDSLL
Chain of D(2) dopamine receptor (Homo sapiens) (P14416 whole entry, looked up): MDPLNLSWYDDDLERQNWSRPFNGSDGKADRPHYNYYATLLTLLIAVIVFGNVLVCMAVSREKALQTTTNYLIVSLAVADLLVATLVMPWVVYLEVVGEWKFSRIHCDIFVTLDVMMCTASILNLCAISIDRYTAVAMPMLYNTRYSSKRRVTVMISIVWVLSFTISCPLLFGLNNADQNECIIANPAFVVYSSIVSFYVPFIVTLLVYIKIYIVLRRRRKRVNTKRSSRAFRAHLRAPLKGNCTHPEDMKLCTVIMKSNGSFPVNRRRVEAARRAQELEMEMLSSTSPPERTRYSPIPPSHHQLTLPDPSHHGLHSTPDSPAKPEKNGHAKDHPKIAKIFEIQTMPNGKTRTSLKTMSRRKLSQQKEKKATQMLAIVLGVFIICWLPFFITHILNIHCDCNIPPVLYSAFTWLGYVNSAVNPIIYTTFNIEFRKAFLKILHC
Chain of Gonadotropin-releasing hormone receptor (Homo sapiens) (P30968 whole entry, looked up): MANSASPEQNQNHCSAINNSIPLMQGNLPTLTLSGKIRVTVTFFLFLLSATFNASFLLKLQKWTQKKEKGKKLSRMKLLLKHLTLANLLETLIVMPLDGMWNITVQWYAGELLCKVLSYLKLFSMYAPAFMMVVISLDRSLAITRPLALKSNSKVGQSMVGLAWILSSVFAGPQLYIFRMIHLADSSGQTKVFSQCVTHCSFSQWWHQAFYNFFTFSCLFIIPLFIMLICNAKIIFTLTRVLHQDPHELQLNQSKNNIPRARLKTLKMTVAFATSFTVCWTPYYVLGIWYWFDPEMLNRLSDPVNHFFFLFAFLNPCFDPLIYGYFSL
Chain of 5-hydroxytryptamine receptor 2A (Homo sapiens) (P28223 whole entry, looked up): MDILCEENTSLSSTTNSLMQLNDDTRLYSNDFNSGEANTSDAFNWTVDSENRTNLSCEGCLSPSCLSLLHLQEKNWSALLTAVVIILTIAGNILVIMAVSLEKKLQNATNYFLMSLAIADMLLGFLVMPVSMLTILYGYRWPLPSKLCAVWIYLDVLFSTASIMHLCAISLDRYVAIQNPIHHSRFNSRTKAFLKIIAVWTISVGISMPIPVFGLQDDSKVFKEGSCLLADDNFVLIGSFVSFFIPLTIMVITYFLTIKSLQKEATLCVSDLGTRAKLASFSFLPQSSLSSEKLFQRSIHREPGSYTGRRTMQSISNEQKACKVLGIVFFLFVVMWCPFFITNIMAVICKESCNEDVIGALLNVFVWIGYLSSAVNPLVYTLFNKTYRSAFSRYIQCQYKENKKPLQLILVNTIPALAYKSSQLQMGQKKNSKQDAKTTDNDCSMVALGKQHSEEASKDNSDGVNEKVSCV
Chain of Muscarinic acetylcholine receptor M1 (Homo sapiens) (P11229 whole entry, looked up): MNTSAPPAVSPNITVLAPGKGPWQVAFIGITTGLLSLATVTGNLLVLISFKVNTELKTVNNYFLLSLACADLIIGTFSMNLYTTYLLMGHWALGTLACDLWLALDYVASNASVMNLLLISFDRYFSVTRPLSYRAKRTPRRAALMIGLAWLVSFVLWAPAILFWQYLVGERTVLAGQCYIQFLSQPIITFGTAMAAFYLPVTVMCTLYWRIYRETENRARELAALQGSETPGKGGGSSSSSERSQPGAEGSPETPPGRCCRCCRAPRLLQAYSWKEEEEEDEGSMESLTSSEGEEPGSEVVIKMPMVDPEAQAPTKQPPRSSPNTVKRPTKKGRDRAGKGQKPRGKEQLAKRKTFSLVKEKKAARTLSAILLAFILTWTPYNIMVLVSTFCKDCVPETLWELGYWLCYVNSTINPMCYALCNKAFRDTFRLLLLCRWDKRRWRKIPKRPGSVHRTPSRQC

CCCCCCCCS(=O)(=O)Cl
not listed: [20]
inactive: all other assays above

O=C(O)c1cc(N=Nc2ccc(S(=O)(=O)Nc3ccccn3)cc2)ccc1O
not listed: [12] | [13] | [14] | [20]
inactive: all other assays above

CCCCN(CCCC)CCCCCCN(CCCC)CCCC
not listed: [16]
inactive: all other assays above

Cc1oncc1C(=O)Nc1ccc(C(F)(F)F)cc1
27.3 µM (active) and inactive: [2]
20.4 µM (active) and inactive: [8]
active: [9] 20.4 µM
not listed: [12] | [13] | [14] | [15] | [18]
inactive: all other assays above

NC/C=C/C(=O)O
inactive: all assays above

CC(C)CCCC(C)CCCC(C)CCCCC(C)CCCC(C)CCCC(C)C (stereo not given)
not listed: [18]
inactive: all other assays above

O=c1cccc[nH]1
inactive: all assays above

CCc1c(C(=O)O)c(=O)cnn1-c1ccc(Cl)cc1
not listed: [15] | [18] | [20]
inactive: all other assays above

Cc1ccc(C(=O)Nc2ccc(S(=O)(=O)O)c3cc(S(=O)(=O)O)cc(S(=O)(=O)O)c23)cc1NC(=O)c1cccc(NC(=O)Nc2cccc(C(=O)Nc3cc(C(=O)Nc4ccc(S(=O)(=O)O)c5cc(S(=O)(=O)O)cc(S(=O)(=O)O)c45)ccc3C)c2)c1
not listed: [13]
inactive: all other assays above

Oc1ccc(OCc2ccccc2)cc1
active: [2] 8.45 µM
not listed: [12] | [13] | [14] | [16]
inactive: all other assays above

Cc1cc(C)cc(O)c1
not listed: [12]
inactive: all other assays above

C=CC(C)(CCC=C(C)C)OC(=O)CC (stereo not given)
not listed: [14] | [15]
inactive: all other assays above

CN1C(=O)CC(C)(c2ccccc2)C1=O (stereo not given)
inactive: all assays above

CC(C)NC(=O)c1ccccc1N
not listed: [12] | [18]
inactive: all other assays above
